MgrA DNA FP – modulators of Staphylococcus aureus MgrA DNA binding. fluorescence polarization. inhibition, % (no concentration beside the values). 84,000 tested, 0.13% active. AID 602314; in the data active = inhibition above about 30%, passing the limit was not always enough;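 note: 0% = protein plus DNA without compound and 100% = DNA alone without protein; higher means less MgrA bound to DNA so lower polarization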
Starred values were filed as active, the others as inactive. Many of the other results were omitted from the sample, so hits are more common in it than they were.

SMILES	MgrA DNA FP
COc1ccc(-c2nn(C)c(=O)c3ccccc23)cc1CNC(=O)NC1CCCCC1	1
O=C1NC(=S)N(c2ccccc2)C(=O)/C1=C\c1ccoc1	76*
Cc1ccc(N=C(N)c2ccccc2)cc1	0
CC(C)CC1(C)N=C(c2ccccc2)C(=S)N1 (configuration not stated)	-1
N#Cc1c(-c2cccs2)cc(-c2ccccc2)[nH]c1=O	0
CCOC(=O)/C(C#N)=C1/C=CC(Cl)=NN1	-2
C=C(C)C1Cc2cc(/C=C/C(=O)O)c(O)cc2O1 (configuration not stated)	54*
CN(Cc1ccccc1)Cc1ccccc1O	0
Cc1cc(C)c(C#N)c(SC2CCc3ccccc3C2=O)n1 (configuration not stated)	1
COc1ccc(N2C(=O)/C(=C\c3ccc(C(C)C)cc3)C(=O)NC2=S)cc1	0
Cc1ccc2oc(-c3ccc(NC(=O)C(F)(F)F)cc3)nc2c1	0
CSc1nnc2c(n1)OC(c1c(C)nn(-c3ccccc3)c1Cl)Nc1ccccc1-2 (configuration not stated)	0
COC(=O)C(N=Cc1ccccc1)c1ccccc1 (configuration not stated)	0
O=C1C=CC(=O)C(c2ccc(C(=O)O)cc2)=C1	83*
Cc1[nH]c2ccc(C(=O)O)cc2c1C	3
O=C(O)c1cccc(-n2cccc2)c1	35
CCSc1ccc2c3c(cccc13)C(=O)N(NCCO)C2=O	4
Cc1ccc(N2C(=O)NC(=O)/C(=C\c3ccc(-c4ccccc4C(=O)O)o3)C2=O)cc1	5
CCCc1nnc(NC(=O)C2CC(=O)N(C3CCCC3)C2)s1 (configuration not stated)	-2
COC(=O)C(C)N1C(=O)S/C(=C/c2cccn2C)C1=O (configuration not stated)	-1
O=C(CSc1nnc(-c2ccoc2)c(-c2ccoc2)n1)c1ccc(-c2ccccc2)cc1	71*
Cc1ccc(C)n1C(Cc1c[nH]c2ccccc12)C(=O)O (configuration not stated)	66*
O=C(NCC(=O)c1ccccc1)/C(=C/c1cccs1)c1ccccc1	0
CCC(=O)NC1CC2C(=O)Nc3c(C)cccc3C2OC1=O (configuration not stated)	5
CCOC(=O)c1ccc2c(c1)C1C=CCC1C(c1ccc(Cl)cc1Cl)N2 (configuration not stated)	-3
SMILES	MgrA DNA FP
N#Cc1c(-c2ccccc2)cc(-c2ccco2)c(C#N)c1N	9
O=C1c2ccc(S(=O)(=O)O)cc2-c2nc(-c3ccccc3)nc3ccc(Cl)c1c23	81*
COc1ccc2nc3c(nc2c1)-c1cccc2cccc-3c12	-1
CCc1ccc2c(c1)c1nnc(SCC(=O)c3ccc(OC)cc3)nc1n2C	-1
Cc1c(NC(=O)c2cccc3c(Br)cccc23)cccc1-c1nc2cc(Cl)ccc2o1	2
O=C1c2c(O)ccc(O)c2C(=O)c2c(NCCNCCO)ccc(NCCNCCO)c21	47*
Cc1ccc(NC(=O)c2c(Cl)nc3ccccn23)cc1	-3
CN1CCC(NC(=O)c2cccc(C(F)(F)F)c2)CC1	-1
O=C1NC(=S)N/C1=C\c1cccc(OCc2ccc(F)cc2)c1	-2
O=C1NC(=O)N(c2ccccc2)C(=O)/C1=C\c1ccc(C(=O)O)cc1	5
COC(=O)C1=C(C)N(c2ccc(N(C)C)cc2)C(C)=C(C(=O)OC)C1c1ccccc1	-1
C[N+](C)(C)CC(O)COc1ccccc1 (configuration not stated)	2
N#Cc1c(-c2ccco2)cc(-c2ccco2)[nH]c1=O	56*
CCOC(=O)c1ccccc1NC(=O)c1sc(NC(=O)Cc2ccc(OC)cc2)c(C(=O)OCC)c1C	-6
C=CC[n+]1ccccc1/C=N/O	0
COC(=O)C1=C(C)N2[C@@H](C=C1)[C@@](C#N)(C(N)=O)[C@@H](c1ccccc1)[C@@H]2C(=O)OC	60*
COc1ccc(/C=C/C(=O)NCc2ccco2)cc1OC	5
Cc1cc(Cl)ccc1OC(C)C(=O)Nc1ccc2c(c1)OCO2 (configuration not stated)	4
OC(CNc1nc2ccccc2s1)c1ccccc1 (configuration not stated)	1
CCOC(=O)CCc1n[nH]c(=O)[nH]c1=O	2
Cc1ccc2c(c1)c(C)cc(=O)n2CCC(=O)O	14
Fc1ccc(C2Nc3ccc(Br)cc3C3C=CCC32)cc1 (configuration not stated)	-2
CCOc1ccc(C(=O)CSc2nnc(-c3ccco3)c(-c3ccco3)n2)cc1NC(=O)CC	92*
c1cc(-c2nc3ccccc3s2)nc(-c2nc3ccccc3s2)c1	1
CS(=O)(=O)N1CCCC(C(=O)N2CCCCC2)C1 (configuration not stated)	-1
SMILES	MgrA DNA FP
CC(C)c1ccc(C2C(C#N)=C(N)C(C#N)(C#N)C3=CCN(C)CC32)cc1 (configuration not stated)	9
O=C(Nc1ccc(N2CCOCC2)cc1)Nc1ccc2nc(-c3ccco3)c(-c3ccco3)nc2c1	2
CC(C)(C)C1(C)OC(=O)C(=Cc2ccc(Br)o2)C(=O)O1 (configuration not stated)	20
O=C(OCC1c2ccccc2-c2ccccc21)ON1C(=O)CCC1=O	68*
Cc1ccc(C)n1-c1cccc(C(=O)O)c1	103*
N#C/C(=C\Nc1cc(C(F)(F)F)cc(C(F)(F)F)c1)S(=O)(=O)c1ccccc1	0
COc1cccc(N2C(=O)/C(=C/C=C/c3ccco3)C(=O)NC2=S)c1	86*
Cc1ccc(S(=O)(=O)N2CCNCC2)cc1	0
O=C(O)c1cc2c3c(c1)C1C=CCC1C(c1ccccc1)N3CC1CC=CC21 (configuration not stated)	49
Cc1ccc2nc(NN)nc(-c3ccccc3)c2c1	1
CCn1c(SCC(=O)c2ccccc2)nnc1-c1ccco1	-1
COc1ccccc1NC(=O)c1ccc(C(=O)c2ccccc2)o1	0
COc1ccc(CN/C(C)=C/c2nsc(Nc3ccc(F)cc3)n2)cc1	1
COC(=O)c1ccccc1NC(=S)Nc1ccccc1	-2
CCOc1ccc2nc(N3CCCC(C(=O)NC)C3)sc2c1 (configuration not stated)	0
O=C1N=C(O)CN1/N=C/c1ccc(-c2ccc([N+](=O)[O-])cc2)o1	-3
O=C(Nc1ccc2ccccc2n1)C1CCCCC1	-1
CCCc1oc(C(=O)O)cc1CN(CC)CC	-7
CCCc1c(C)[nH]c2ccc(C(=O)O)cc2c1=S	54*
CCOC(=O)c1ccccc1Oc1c(F)c(F)nc(NCCO)c1F	0
O=C1C=C(NC2CCCC2)CC(c2ccccc2)C1 (configuration not stated)	0
Cc1ccc(I)c(C(=O)O)c1	0
COc1ccc(CN2C(=O)CSC2c2ccccn2)cc1 (configuration not stated)	2
C=CCn1c(C(C)Oc2ccc(Cl)cc2Cl)n[nH]c1=S (configuration not stated)	-2
CCc1ccc(C2=CC(=O)C=CC2=O)cc1	15
SMILES	MgrA DNA FP
N#C/C(=C\c1ccc(/C=C(\C#N)S(=O)(=O)c2ccccc2)cc1)S(=O)(=O)c1ccccc1	-2
NC(=O)c1ccc2ccccc2c1	2
O=C(c1ccccc1)c1ccc2nc(-c3ccco3)c(-c3ccco3)nc2c1	63*
COC(=O)COc1ccc(/C=C2\C(=O)NC(=S)N(c3ccccc3)C2=O)cc1OC	8
Cc1cc(-c2ccccc2N)nc2ccccc12	-4
CCN1CC=C2C(C1)C(c1ccc(Cl)s1)C(C#N)=C(N)C2(C#N)C#N (configuration not stated)	42*
CCOc1ccc2nc3c(=O)[nH]c(=O)[nH]c3nc2c1	43
Cc1cc(C)c2nc(N3CCCN(C(=O)c4ccco4)CC3)c(C#N)cc2c1	49*
CC(C)(C)c1ccc(C(=O)O/N=C2\CCCc3[nH]c4ccccc4c32)cc1	3
Cc1cccc(C)c1OCc1nc2c3cnn(C)c3ncn2n1	-1

Screening data as filed in PubChem BioAssay.
